Reference: PubChem BioAssay (NCATS)
Results filed as inconclusive are left out. Calls of active or inactive are those of the source. Unless noted, calls follow the shape of the dose curve; as a rule, active = well fitted curve in the direction sought with a large enough effect; inconclusive = small, poorly fitted or top-dose-only effect, or another doubt; inactive = no such curve, though single readings can be large; an effect the other way counts as inactive or inconclusive.

Key:
[1] = target: Endonuclease 4 (Escherichia coli (strain K12)) (UniProt P0A6C1); test: Counterscreen for APE1 Inhibitors: qHTS Validation Assay for Inhibitors of Endonuclease IV (AID 1708); also: potency is read from the fitted curve at half-maximal effect
Procedure, shortened: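 Incision of a double-stranded 50 nM TAMRA/BHQ-2 abasic substrate was followed kinetically (525/598 nm, reads every 60 s) after 15 min enzyme–compound preincubation with 2 nM EndoIV in pH 7.5 Tris buffer with MgCl2, DTT and Tween-20; concentration-response format.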

[2] = qHTS for differential inhibitors of proliferation of Plasmodium falciparum line 7G8 (AID 1815);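 also: parasite growth measured after three days of incubation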; also: potency is read from the fitted curve at half-maximal effect
[3] = qHTS for differential inhibitors of proliferation of Plasmodium falciparum line GB4 (AID 1816); settings: Potency: Plasmodium falciparum GB4 proliferation inhibition;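 also: parasite growth measured after 72 h incubation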; also: potency is read from the fitted curve at half-maximal effect
[4] = qHTS for differential inhibitors of proliferation of Plasmodium falciparum line 3D7 (AID 1876); also: potency is read from the fitted curve at half-maximal effect
[5] = qHTS for differential inhibitors of proliferation of Plasmodium falciparum line D10 (AID 1877);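 also: parasites grown with compound for 72 h before DNA staining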; also: potency is read from the fitted curve at half-maximal effect
[6] = qHTS for differential inhibitors of proliferation of Plasmodium falciparum line Dd2 (AID 1882); settings: Potency: Plasmodium falciparum Dd2 proliferation inhibition; also: nearly all actives have a fitted effect of over 65% in size; also: potency is read from the fitted curve at half-maximal effect
Procedure, shortened: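 SYBR Green DNA fluorescence (ex 485, em 535 nm) after overnight lysis quantifies parasite growth; compound exposure lasted 72 h at 37 C on infected red cells at 2.5% hematocrit, 0.3% parasitemia (final). Artemisinin 0.29 uM and vehicle wells define normalization.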

[7] = qHTS for differential inhibitors of proliferation of Plasmodium falciparum line W2 (AID 1883); settings: Potency: Plasmodium falciparum W2 proliferation inhibition;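 also: parasites grown with compound for 72 h before lysis and staining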; also: potency is read from the fitted curve at half-maximal effect
[8] = qHTS for differential inhibitors of proliferation of Plasmodium falciparum line HB3 (AID 1886); settings: Potency: Plasmodium falciparum HB3 proliferation inhibition;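 also: parasites grown with compound for 72 h before SYBR Green readout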; also: potency is read from the fitted curve at half-maximal effect
[9] = qHTS Assay for Modulators of Human Peripheral Myelin Protein 22 (PMP22) Expression/Activity (AID 1967; active = well fitted curve in the direction sought with a large enough effect in the signal ratio; the % refers to the signal ratio)
Procedure, shortened: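 Engineered MSC80 cells, Pmp22-promoter green and EF-alpha red luciferase reporters; 24h compound treatment at 37 °C. Concentration-response fits on green, red and ratio signals, each overlap-corrected, with %Activity normalized to untreated wells.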

Measured: Potency

C[N+](C)(CCCCCC[N+](C)(C)CCCN1C(=O)c2cccc3cccc(c23)C1=O)CCCN1C(=O)c2cccc3cccc(c23)C1=O
inactive: [1] | [9]
active: [2] 0.794 µM | [3] 0.316 µM | [4] 0.0631 µM | [5] 0.631 µM | [6] 2.24 µM | [7] 0.631 µM | [8] 0.562 µM

CN1CCC[C@H]1c1cccnc1
inactive: [1] | [2] | [3] | [4] | [5] | [6] | [7] | [8] | [9]

C=CC(N)CCC(=O)O (stereo not given)
inactive: [1] | [2] | [3] | [4] | [5] | [6] | [7] | [8] | [9]

O=C1C(SCCO)=C(SCCO)C(=O)c2ccccc21
inactive: [1]
active: [2] 3.16 µM | [3] 2 µM | [4] 2.24 µM | [5] 11.2 µM | [6] 6.31 µM | [7] 10 µM | [8] 2 µM

O=C(Nc1ccccc1)c1cc([N+](=O)[O-])ccc1Cl
inactive: [1] | [6]
active: [2] 8.91 µM | [3] 11.2 µM | [4] 11.2 µM | [5] 11.2 µM | [7] 12.6 µM | [8] 10 µM

Fc1ccc(C(OCCCc2cnc[nH]2)c2ccc(F)cc2)cc1
inactive: [1]
active: [2] 1.58 µM | [3] 1.26 µM | [4] 1.26 µM | [5] 5.01 µM | [6] 8.91 µM | [7] 0.794 µM | [8] 2.51 µM

CC1(C)CCC=[N+]1[O-]
inactive: [1] | [2] | [3] | [4] | [5] | [6] | [7] | [8] | [9]

O=C(Nc1cccc(C(=O)Nc2ccc(S(=O)(=O)O)c3cc(S(=O)(=O)O)cc(S(=O)(=O)O)c23)c1)Nc1cccc(C(=O)Nc2ccc(S(=O)(=O)O)c3cc(S(=O)(=O)O)cc(S(=O)(=O)O)c23)c1
active: [1] 8.91 µM
inactive: [2] | [3] | [4] | [5] | [6] | [7] | [8]

CC12C(=O)OC(=O)C1(C)C1CCC2O1 (stereo not given)
active: [2] 3.98 µM | [3] 4.47 µM | [4] 3.16 µM | [5] 2.24 µM | [6] 4.47 µM | [7] 2.51 µM | [8] 3.98 µM
inactive: [1]

CC(COc1ccc(/C=C/c2ccccc2)cc1)[N+](C)(C)C (stereo not given)
active: [2] 7.08 µM | [3] 2.24 µM | [4] 1.26 µM | [5] 2.24 µM | [6] 5.01 µM | [7] 2.82 µM | [8] 2 µM
inactive: [1]

O=C(O)CNC(=O)C(CS)Cc1ccccc1 (stereo not given)
inactive: [1] | [2] | [3] | [4] | [5] | [6] | [7] | [8] | [9]

CN(C)C(N)=NCCC[C@H](N)C(=O)O
inactive: [1] | [2] | [3] | [4] | [5] | [6] | [7] | [8]

N[C@@H](CC(=O)O)C(=O)O
inactive: [1] | [2] | [3] | [4] | [5] | [6] | [7] | [8]

CC(C)(C)c1ccc(S(=O)(=O)/C=C/C#N)cc1
active: [2] 10 µM | [3] 14.1 µM | [4] 10 µM | [5] 12.6 µM | [6] 11.2 µM | [7] 7.08 µM | [8] 8.91 µM
inactive: [1]

CN1CCc2ccccc2Cc2[nH]c3ccccc3c2CC1
active: [2] 7.08 µM | [3] 10 µM | [4] 7.08 µM | [5] 12.6 µM | [6] 12.6 µM | [7] 5.62 µM | [8] 10 µM
inactive: [1]

NCCCCC(=O)O
inactive: [1] | [2] | [3] | [4] | [5] | [6] | [7] | [8] | [9]

COc1ccccc1CNCCCCCCNCCCCCCCCNCCCCCCNCc1ccccc1OC
inactive: [1]
active: [2] 1.41 µM | [3] 2.24 µM | [4] 0.891 µM | [5] 2.24 µM | [6] 4.47 µM | [7] 1 µM | [8] 2 µM

NC(CCCP(=O)(O)O)C(=O)O (stereo not given)
inactive: [1] | [2] | [3] | [4] | [5] | [6] | [7] | [8]

COc1cc2nc(N3CCN(C(=O)OCc4ccccc4)C(C(=O)NC(C)(C)C)C3)nc(N)c2cc1OC (stereo not given)
inactive: [1]
active: [2] 2.82 µM | [3] 2.82 µM | [4] 3.16 µM | [5] 10 µM | [6] 8.91 µM | [7] 2.24 µM | [8] 7.94 µM

O=C(O)c1cc(=O)c2c(Cl)cc(Cl)cc2[nH]1
inactive: [1] | [2] | [3] | [4] | [5] | [6] | [7] | [8] | [9]

O=C1NC(O)=NC1(c1ccccc1)c1ccccc1
inactive: [1] | [2] | [3] | [4] | [5] | [6] | [7] | [8]

COc1cc(C(O)CO)ccc1OS(=O)(=O)O (stereo not given)
inactive: [1] | [2] | [3] | [4] | [5] | [6] | [7] | [8] | [9]

O=C(O)[C@@H]1C[C@H](C(=O)O)N1
inactive: [1] | [2] | [3] | [4] | [5] | [6] | [7] | [8]

NC[C@@H]1O[C@H](C23CC4CC(CC(C4)C2)C3)Cc2c1ccc(O)c2O
active: [2] 2 µM | [3] 2 µM | [4] 2.24 µM | [5] 3.16 µM | [6] 8.91 µM | [7] 2.24 µM | [8] 2.82 µM
inactive: [1]

O=C(O)/C=C/C(O)c1ccc(Cl)cc1 (stereo not given)
inactive: [1] | [2] | [3] | [4] | [5] | [6] | [7] | [8]

CN1CCc2cccc3c2C1Cc1ccc(O)c(O)c1-3 (stereo not given)
inactive: [1]
active: [2] 2.24 µM | [3] 2.24 µM | [4] 2 µM | [5] 2.24 µM | [6] 6.31 µM | [7] 2.24 µM | [8] 2 µM

CCCN(CC1CC1)c1nc(C)nc(Nc2c(Cl)cc(Cl)cc2Cl)c1Cl
inactive: [1]
active: [2] 3.55 µM | [3] 3.98 µM | [4] 2.82 µM | [5] 3.98 µM | [6] 11.2 µM | [7] 3.16 µM | [8] 4.47 µM

OC[C@H]1O[C@@H](n2cnc3c(NC4CCCCC4)ncnc32)[C@H](O)[C@@H]1O
inactive: [1] | [2] | [3] | [4] | [5] | [6] | [8]

NC(=O)C(=O)O
inactive: [1] | [2] | [3] | [4] | [5] | [6] | [7] | [8] | [9]

CC(=O)N[C@H](C(=O)O)C(C)(C)SN=O
inactive: [1] | [2] | [3] | [4] | [5] | [6] | [7] | [8] | [9]

Cc1ccc(C(=O)O[C@H](C(=O)O)[C@@H](OC(=O)c2ccc(C)cc2)C(=O)O)cc1 (tested in a mixture with another compound)
inactive: [1] | [2] | [3] | [4] | [5] | [6] | [7] | [8] | [9]

O=C(O)c1cc(=O)c2ccccc2[nH]1
inactive: [1] | [2] | [3] | [4] | [5] | [6] | [7] | [8] | [9]

CNCC[C@H](Oc1ccc(C(F)(F)F)cc1)c1ccccc1
inactive: [1]

CCCCCCCCCCCCCCCCCC(=O)NCC(COP(=O)([O-])OCC[N+](C)(C)C)OCC (stereo not given)
active: [5] 14.1 µM
inactive: [1] | [2] | [3] | [4] | [6] | [8] | [9]

OCC1O[C@H](O)C(Cl)C(O)C1O (stereo not given in full)
inactive: [1] | [3] | [4] | [5] | [6] | [7] | [8] | [9]

O=C(/C=C/c1ccc(O)c(O)c1)OCCc1ccccc1
active: [2] 6.31 µM | [3] 5.01 µM | [4] 10 µM | [5] 12.6 µM | [7] 5.01 µM | [8] 10 µM
inactive: [1]

N#C/C(=C\c1ccc(O)c(O)c1)C(=O)NCc1ccccc1
active: [2] 12.6 µM | [3] 11.2 µM | [4] 10 µM | [5] 17.8 µM | [7] 11.2 µM | [8] 11.2 µM
inactive: [1]

Oc1cc2c(cc1O)CN(C(=S)NCCc1ccc(Cl)cc1)CCC2
inactive: [1]
active: [2] 8.91 µM | [5] 12.6 µM | [6] 8.91 µM | [8] 8.91 µM

C[C@@H](CN1CCC(Cc2ccccc2)CC1)[C@@H](O)c1ccc(O)cc1
active: [2] 10 µM | [3] 14.1 µM | [7] 4.47 µM
inactive: [1] | [8] | [9]

CN1CCc2cc(O)c(O)cc2C(c2ccccc2)C1 (stereo not given)
inactive: [1]
active: [2] 11.2 µM | [3] 10 µM | [5] 12.6 µM | [7] 10 µM | [8] 12.6 µM

O=C(c1cc(O)c(O)c([N+](=O)[O-])c1)c1ccccc1F
inactive: [1] | [4] | [5] | [6] | [8]
